Results on 95 molecules are retold here after PubChem BioAssay AID2315 (National Center for Advancing Translational Sciences (NCATS), 2010).

Out of some 290,000 compounds screened, about 27,000 (9.3%) were called active. What follows is part of a selection rich in actives, with near analogues and random picks from the rest. Unmarked numbers belong to inactive results. Rule as the data show it: active = inhibition mostly above about 28% (no sharp cut-off); inactive = mostly below about 43%.

Usually inhibition stands for the change of the read-out against control, counted positive when it falls.

The nature of this experiment: A qHTS for Small Molecule Inhibitors of Shiga Toxin. Also: 0% is about no effect. The following applies: Vero cells, Shiga toxin protein synthesis inhibition reporter; at 38.7 µM, hits give high values.
As to `O=C(CSc1cccc[n+]1[O-])c1ccc(-c2ccccc2)cc1`, the inhibition was 142% (active). For `O=C(c1c(F)cccc1Cl)N1CCN(S(=O)(=O)c2ccc3c(c2)OCCCO3)CC1` the value was -6.3%; for `NC(=O)c1c(Nc2nc3c(F)cccc3s2)sc2c1CCCC2`, 13.4%; for `CCCc1nc2ccccc2c(C(=O)OCC(=O)c2ccc3c(c2)NC(=O)CO3)c1CC`, 7.85%. For `COc1ccc(C2/C(=C(/O)c3ccc4c(c3)CC(C)O4)C(=O)C(=O)N2Cc2ccncc2)cc1` (stereo not given) the value was 21.4%. In the case of `CC(C)=C1SC(N2CCN(c3ccc(C)c(Cl)c3)CC2)=NC1=O`, the inhibition was 7.4%. For the molecule `Cc1noc(C)c1COc1cccc(C(=O)Nc2cccnc2)c1`, the inhibition is -6.89%. For `CC(C)Cc1nnc(NC(=O)CCc2ccccc2)s1` the value was 7.6%; for `O=C(CC(n1cncn1)C(Cl)(Cl)Cl)c1ccc([N+](=O)[O-])cc1` (stereo not given), -7.92%. For `CN(C)/C=C(/C(=O)c1ccc(Cl)cc1)S(=O)(=O)c1ccccc1` the value was 64.1% (active). For `CC1CCN(C(=O)/C(=C\c2ccccc2)NC(=O)c2ccccc2)CC1` the value was 5.08%; for `CCSc1nc2sc3c(c2c(=O)n1-c1ccc(C)cc1)CCN(C)C3`, -6.21%. With `Cn1c(SCC(=O)C(C)(C)C)nnc1-c1ccccn1`, the inhibition is 51.8%. For `COCCCNC(=O)Cc1ccc(-n2c(C)nc3cccnc32)cc1` the value was 1.73%; for `COc1ccc(OC)c(NC(=O)Cc2cccs2)c1`, 9.31%; for `Cc1ccc(S(=O)(=O)N[C@@H](Cc2ccccc2)C(=O)N2CCC(C(=O)N[C@H](C(=O)O)C(C)O)CC2)cc1` (stereo not given in full), -8.35%.

`C1=C(CCNc2ncnc3c2cnn3-c2ccccc2)CCCC1`: the inhibition is 190% (active). For `CC(C)c1ccc2oc(=O)cc(CN3CCN(Cc4ccccc4)CC3)c2c1` the value was -3.05%; for `Cc1ccc(OCC(=O)NCCCNC(=O)c2cccnc2)cc1C`, -10.2%; for `O=C(Nc1ccon1)c1sc2ccccc2c1Cl`, 88% (active).

Turning to `CCC(=O)Nc1ccc(Nc2nc(Cl)nc(Nc3ccc(NC(=O)CC)cc3)n2)cc1`, the inhibition is 4.44%. On to `O=S(=O)(c1cc(Cl)ccc1Cl)N1CCN(Cc2ccco2)CC1`, for which the inhibition was -10.2%. For `COc1cccc(OCc2nnc3n2N=C(c2ccccc2)C(CC(=O)O)S3)c1` (stereo not given) the value was -9.17%; for `C(=N/N1CCN(c2ccccc2)CC1)/c1cccs1`, 94.4% (active).

On to `Cc1ccc(-n2ncc3c(Nc4cccc(C(=O)O)c4)ncnc32)cc1`, for which the inhibition was 76.6% (active). On to `COc1ccc(N2CCN(C(=O)[C@@H](NC(=O)c3cc(OC)cc(OC)c3)C(C)C)CC2)cc1`, for which the inhibition is 2.67%.

`Cc1cc(=O)oc2c3c(cc(OCC(=O)N[C@H](C(=O)O)c4ccccc4)c12)OC(C)(C)CC3`: the inhibition is 9.9%. For the molecule `O=C(NCCC1=CCCCC1)C1CCN(Cc2cnn(-c3ccccc3)c2-n2cccc2)CC1`, the inhibition is 31%.

`Nc1scc(-c2ccncc2)c1Cl`: the inhibition was 64.7% (active).

As to `COc1ccc2[nH]cc(/C=C(/C#N)S(=O)(=O)c3ccccc3)c2c1`, the inhibition is -6.23%. On to `CCOc1ccc(N/C=C/C(=O)c2ccccc2)cc1`, for which the inhibition was 69.8% (active).

As for `O=C(CCc1c[nH]c2ccccc12)NCCOc1ccccc1`, the inhibition was 44.8%.

On to `O=C(C[C@H]1C(=O)N(c2ccc(F)c(F)c2)C[C@@H]1Cc1ccccc1)Nc1ccccc1`, for which the inhibition was -3.22%.

As to `Cc1cccc[n+]1CC(=O)c1ccccc1`, the inhibition is 5.04%. Take `CC(=NCc1ccco1)C1=C(O)c2ccccc2C1=O`: the inhibition is 31.2%. Next, `COC(=O)c1cc(S(=O)(=O)N2CCN(c3cc(C)ccc3C)CC2)c[nH]1`: -9.79%. `CCOC(=O)NC(=O)/C(C#N)=C\c1ccccc1`: the inhibition was -2.62%.

As for `CCOC(=O)C1(Cc2ccccc2C)CCCN(C(=O)c2ccc(COC)o2)C1` (stereo not given), the inhibition was 121% (active). With `COc1cccc(NC(=O)COC(=O)CCOc2ccccc2OC)c1`, the inhibition is -8.03%.

As to `CCc1ccc(NC(=O)N[C@H](C(=O)O)C(C)CC)cc1` (stereo not given in full), the inhibition is -3.77%. Next, `COc1cccc(N(CC(=O)N2CCc3ccccc3C2)S(C)(=O)=O)c1`: -19.6%; `O=C(Nc1ccc(C(=O)O)cc1)/C(=C\c1ccccc1)NC(=O)c1ccc(Br)cc1`: -9.04%; `CCS(=O)(=O)C1=NSC2=NC(=O)/C(=C\c3cc(C)n(-c4cccc(OC)c4)c3C)C(=N)N21`: 21.9%.

Regarding `COC1=C(N2CCOCC2)C(=O)c2ccccc2C1=O`, the inhibition was -6.31%. Next, `CCOC(=O)C(C)n1cnc2sc(C)c(C)c2c1=O` (stereo not given): 17.6%; `O=C1c2ccccc2C(=O)c2c1cccc2N1CCN(Cc2ccccc2)CC1`: 47.7%; `O=C1N/C(=C/c2cccn2-c2ccccc2)C(=O)N1c1cccc(Cl)c1`: 60.1% (active). Next, `CCOc1ccccc1NC(=O)NC1CCCCCCC1`: -4.06%; `COc1ccc(C2=NS(=O)(=O)N(C)C(C(=O)N(C)Cc3ccccc3)=C2)cc1`: 0.266%. For `Cc1ccc(C(=O)NCCNC(=O)c2cnccn2)cc1`, the inhibition was 3.15%. For the molecule `O=Cc1ccc(OCc2cn3ccccc3n2)cc1`, the inhibition was 57.2% (active).

Take `CCOC(=O)CNC(=O)CSc1ncccc1-c1nc2ccccc2[nH]1`: the inhibition is -7.03%. Next, `COCCNC(=O)COc1ccc(C)c(C)c1`: 20.4%.

On to `Cc1c(OC(C)C(=O)NCC2CCC(C(=O)O)CC2)ccc2c1oc(=O)c1ccccc12` (stereo not given), for which the inhibition was -3.63%. For `CC(O)c1cccc(NC(=O)Cc2cccc3ccccc23)c1` (stereo not given) the value was 0.246%; for `Cc1ccc(C(=O)OCc2nc(N)nc(Nc3ccccc3C)n2)cc1`, -11.7%. In the case of `Cc1ccc(Nc2nc(-c3ccc(O)cc3O)cs2)nc1`, the inhibition is 67.2% (active).

Turning to `Cc1ccc(OCc2cc(C(=O)N(C)CCc3ccccc3)no2)cc1C`, the inhibition is 106% (active). Turning to `CCOc1ccc(-n2c(SCC(=O)OC)nc3sc4c(c3c2=O)CCN(C)C4)cc1`, the inhibition is 11.7%.

As for `CC1CCCCC1NC(=O)CSc1nnc(-c2ccncc2)n1CCCN(C)C` (stereo not given), the inhibition was -1.04%. Regarding `CCN(CC)C(=O)CSc1nc2ccccc2o1`, the inhibition is 67.4% (active). Next, `O=S(=O)(Nc1ccc2cn[nH]c2c1)c1ccccc1`: 24%. Turning to `CCn1c(SCC(=O)N(C)C2CCS(=O)(=O)C2)nnc1-c1cccs1` (stereo not given), the inhibition is -0.571%. For `Cc1ccc(C(=O)NCCc2nnc(SCC(=O)Nc3cccc(C(=O)O)c3)n2C)cc1` the value was -4.17%; for `COc1cc(OC)c(OC)cc1CN1CCN(C(=O)c2cccc3ccccc23)CC1`, -8.18%. As to `COc1ccc(N(Cc2cc3cc(OC)ccc3[nH]c2=O)S(C)(=O)=O)cc1`, the inhibition was -19.8%.

Regarding `O=C(CN1C(=O)S/C(=C\c2ccccc2F)C1=O)NCCCn1ccnc1`, the inhibition was 1.8%. Next, `COC(=O)c1cccc(C(=O)N2CCC(CCC(=O)NCc3ccc(F)cc3)CC2)c1`: -4.62%. `CCc1ccc2nc3sc(C(=O)Nc4nnc(CC)s4)c(N)c3cc2c1`: the inhibition is 48.9% (active). Next, `CC(=O)Nc1ccc(N2C(=O)CC(Sc3nccc(C)n3)C2=O)cc1` (stereo not given): -3.46%; `Cc1ccc(C(=O)NCC(=O)OCc2nnc(-c3ccccc3)o2)cc1`: 9.19%. For `Cc1cccc(NC(=S)NCCN(C2CCCCC2)C2CCCC2)c1` the value was 19.2%; for `COc1ccc(S(=O)(=O)N2CCOC2CNC(=O)C(=O)NCc2ccncc2)cc1OC` (stereo not given), -13.1%. Next, `CCn1nnnc1SCC(=O)c1ccc(C)cc1C`: 77.4% (active).

As to `CC(C)OCCCNC(=S)N1CCC(C(=O)c2ccc3c(c2)OCCO3)CC1`, the inhibition was -16.4%.

For the molecule `COc1cccc(N(C(=O)CNC(=O)c2ccco2)C(C(=O)NC2CCCCC2)c2cccnc2)c1` (stereo not given), the inhibition was -9.43%. With `O=C(CNC(=O)C1COc2ccccc2O1)N/N=C/c1cc(Br)c(O)c(Br)c1` (stereo not given), the inhibition is -3.37%. Next, `CCOC(=O)c1ccc(NC(=O)CCn2c(=O)oc3ccccc32)cc1`: -8.48%. On to `CC(=O)N1CCN(C(=O)C2(NC(=O)Nc3ccc(C)cc3)CCCCC2)CC1`, for which the inhibition was 23.1%. For `O=C(Cc1c(F)cccc1Cl)Nc1ccc(-n2cnnn2)cc1`, the inhibition was 12.8%. Consider `COc1ccc(N2CC(C(=O)NCCS(=O)(=O)N3CCN(c4ccccc4)CC3)CC2=O)cc1` (stereo not given), for which the inhibition is -3.67%. For `CCC(C(=O)Nc1ccc2c(c1)OCCO2)c1ccccc1` (stereo not given) the value was 34.4%; for `O=C(CCn1c(=S)[nH]c2cc3c(cc2c1=O)OCO3)NCc1ccc(Cl)cc1`, 1.66%. Next, `Cc1ccc2cc3cc(C(=O)N4CCCCCC4)oc3nc2c1`: 88.9% (active). Next, `Cc1ccc(NC(=O)CN2C(=O)NC(C)(c3ccc(Cl)cc3)C2=O)c(Br)c1` (stereo not given): -4.27%; `Cc1ccc(C(=O)Oc2ccc(C(=S)N3CCOCC3)cc2)cc1`: 3.46%.

Consider `COc1ccc(/C=N/OCc2ccccc2C#N)c(OC)c1`, for which the inhibition was 70.8% (active). With `COc1ccccc1CN1CCCC(N2CCN(c3ccc(F)cc3)CC2)C1` (stereo not given), the inhibition was -2.63%. Next, `COc1ccc(NC(=O)c2cc(-c3cc(OC)c(OC)c(OC)c3)nc3ccccc23)c(OC)c1`: 15.1%; `O=C(Nc1ccc(Cl)cc1)Nc1ccc(Oc2cccnc2)nc1`: 51.4% (active); `CC(=O)Nc1ccc(NC(=O)CN2C(=O)COc3ccc(S(=O)(=O)N4CCCCC4)cc32)cc1`: -6%. With `O=C(CN1CCC(NC(=O)C2CC2)CC1)Nc1ccccc1[N+](=O)[O-]`, the inhibition is -3.78%. For `CC(C)Cc1nnc(NC(=O)CN2C(=O)NC3(CCCCC3)C2=O)s1` the value was -8.2%.

Consider `O=C(NCCCN1CCOCC1)c1ccccc1NS(=O)(=O)c1ccc(F)cc1`, for which the inhibition was 43.2%. Next, `Cc1snc(SCc2c(F)cccc2Cl)c1C#N`: -6.99%.
